# In PubChem BioAssay AID602329 (Broad Institute, 2012):
# Among all 360,000 compounds or so, about 510 (0.14%) were called active. For the sample, actives were picked, then their nearest neighbours and some compounds at random. Values without a mark were called inactive.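 The calls were made as follows: active = mean normalized replicate activity at least 40 and at least half of replicates scoring 40 or more; inconclusive = only one of the two criteria met; inactive = mean below 40 and under half of replicates reaching 40.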
# Biological target: DNA repair and recombination protein RAD54-like (Homo sapiens) (UniProt Q92698)
# Experiment: inhibitors of human RAD54 branch migration, primary screen, biochemical, fluorescence, single point (AID 602329);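 also: 0% = median of neutral control wells and 100% = median of positive control wells; inhibitors cause a drop in the FAM fluorescence signal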
# Conditions: RAD54 Holliday junction branch migration, FAM/BHQ fluorescence; at 10.4 µM; stronger effect = higher value
# Chain of DNA repair and recombination protein RAD54-like (Homo sapiens) (Q92698 whole entry, looked up): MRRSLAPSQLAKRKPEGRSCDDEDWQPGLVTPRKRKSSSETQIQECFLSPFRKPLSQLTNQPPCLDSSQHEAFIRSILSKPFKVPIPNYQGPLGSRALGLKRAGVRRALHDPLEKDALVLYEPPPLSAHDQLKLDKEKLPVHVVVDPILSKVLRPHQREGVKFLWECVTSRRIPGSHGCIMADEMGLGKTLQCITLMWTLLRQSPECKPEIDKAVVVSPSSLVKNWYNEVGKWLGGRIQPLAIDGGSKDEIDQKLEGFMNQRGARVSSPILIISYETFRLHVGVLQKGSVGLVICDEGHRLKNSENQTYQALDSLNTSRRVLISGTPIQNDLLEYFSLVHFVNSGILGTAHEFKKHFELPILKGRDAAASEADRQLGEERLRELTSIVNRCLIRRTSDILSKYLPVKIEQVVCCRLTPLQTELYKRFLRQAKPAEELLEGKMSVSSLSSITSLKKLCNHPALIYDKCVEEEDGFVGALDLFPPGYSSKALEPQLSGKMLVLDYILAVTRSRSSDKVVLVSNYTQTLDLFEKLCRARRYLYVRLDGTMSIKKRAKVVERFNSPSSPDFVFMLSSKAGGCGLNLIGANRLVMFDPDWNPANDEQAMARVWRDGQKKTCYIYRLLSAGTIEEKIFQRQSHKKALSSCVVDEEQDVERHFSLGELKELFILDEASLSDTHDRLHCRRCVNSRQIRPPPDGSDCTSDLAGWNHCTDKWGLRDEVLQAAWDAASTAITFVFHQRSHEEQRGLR
row,Structure (SMILES),inhibition
1,COc1cccc(-c2ccc3n(c2=O)C[C@@H]2[C@@H](CO)[C@H](C(=O)O)[C@H]3N2C(=O)c2cnccn2)c1,-0.151%
2,C[C@H](CO)N1C[C@H](C)[C@H](CN(C)C(=O)Oc2ccc3ccccc3c2)OCc2cnnn2CCCC1=O,-17.1%
3,CCOc1cccc(=NC2CCCCC2)c2c(C)[nH]c(C)c12,76.8% (active)
4,CN1CCN(c2cc(N3CCNCC3)ccc2[N+](=O)[O-])CC1,68% (active)
5,COC(=O)[C@H]1[C@H](CO)[C@H]2Cn3c(ccc(-c4cccc(F)c4)c3=O)[C@@H]1N2Cc1ccccc1,9.7%
6,COC(=O)[C@@H]1[C@@H](CO)[C@@H]2Cn3c(ccc(C4=CCCCC4)c3=O)[C@H]1N2CC1CC1,-6.66%
7,COc1cccc(-c2nc3ccc(N4CCN(C)CC4)cc3[nH]2)c1,19.3%
8,COC(=O)[C@H]1[C@H](CO)[C@H]2Cn3c(ccc(C4=CCCC4)c3=O)[C@@H]1N2C(=O)CC1CC1,1.44%
9,O=C(O)[C@H]1[C@H](CO)[C@H]2Cn3c(ccc(-c4ccccc4)c3=O)[C@@H]1N2S(=O)(=O)c1ccccc1F,6.58%
10,O=C(O)[C@@H]1[C@@H](CO)[C@@H]2Cn3c(ccc(-c4ccccc4F)c3=O)[C@H]1N2C(=O)c1cccnc1,-3.76%
